94 compounds from PubChem BioAssay AID1377 (University of Pittsburgh Molecular Library Screening Center, 2008) can be followed below.

Values joined by “and” are separate entries in the source; they are usually repeats but may differ in a detail not shown here. Equal values may be shown once. The whole screen tested about 220,000 compounds, of which about 830 (0.38%) were called active. The list comes from a sample in which actives are over-represented; it also holds similar structures and randomly drawn compounds. A number with no mark means an inactive call.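 How the source made its calls: active means activation, scaled between plate controls, above about 75% (limit read from the data); inactive means activation under that limit.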

The assay is described as follows: rescue of L929 cells from zVAD death – primary screen (AID 1377).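 Further: 0% = zVAD with DMSO and 100% = DMSO alone without zVAD.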 To be noted: L929 zVAD necroptosis rescue, ATP luminescence, 24 h, at 10 µM, stronger effect = higher value; with zVAD 60 µM unless noted.
Consider `C=CCO/N=C/C1=C(O)C(C(=O)OC)C(C)(C)CC1=O` (centres undefined), for which the viability rescue is 4.04%. The figure for `CCOC(=O)C1(CCOc2ccccc2)CCN(C(=O)c2cncs2)CC1` is -0.01%; for `CCN(CC)S(=O)(=O)c1ccc(Cl)c(NC(=O)c2ccncc2)c1` it is 0.44%; for `CCN(CC)S(=O)(=O)c1ccc(NC(=O)c2cccnc2Cl)c(NC(=O)c2cccnc2Cl)c1` it is 82.2% (active). On to `O=C(COc1cccc(-n2cnnn2)c1)NCCC1=CCCCC1`, for which the viability rescue is 78.2% [with zVAD 20 µM] (active). For `CCOC(=O)N1CCN(C(=O)CSc2ccc(Cl)cc2)CC1` the value was -0.42% [with zVAD 20 µM]; for `CCOc1ccc(NC(=O)c2ccc(CSc3nnnn3C)cc2)cc1`, 1.6%; for `COCCCNC(=O)c1ccc2c(c1)ncn2-c1ccccc1OC`, 13.6%. Regarding `CCC(=O)c1ccc(OCC(=O)Nc2ccc3nc(C)sc3c2)cc1`, the viability rescue was 0.76%. Consider `Cc1ccc(NC(=O)c2ccc(Oc3ncccn3)cc2)cc1`, for which the viability rescue is 3.02%. As for `CC(=O)c1cc(C#N)c(SCC(=O)C(C)(C)C)nc1C`, the viability rescue is 0.46%. Consider `C=CCn1c(P(C)(=O)O)nc2ccccc21`, for which the viability rescue is 0.44% and 0.28%. In the case of `CCNc1nc(NCC)nc(N/N=C/c2ccc(O)c(OC)c2)n1`, the viability rescue is 0.27%.

For `Cc1cccc(C)c1NC(=O)CSc1ccc([N+](=O)[O-])cn1`, the viability rescue is 1.1%.

For `O=C(/C=C/c1cccs1)NCc1cccnc1`, the viability rescue is 0.04%. For `COc1cc(Cl)c(C)cc1NC(=O)COC(=O)c1cc(SC)ccc1Cl` the value was -0.03% [with zVAD 20 µM]; for `CC1CCCCC1NC(=O)/C(C#N)=C/C=C/c1ccccc1[N+](=O)[O-]` (centres undefined), 77% (active).

Regarding `Cc1ccc(NC(=O)c2ccccn2)cc1S(=O)(=O)N1CCOCC1`, the viability rescue is 1.5%. In the case of `Cc1nc(-c2ccccc2)sc1C(=O)/C=C/c1ccccc1`, the viability rescue is 0.15% [with zVAD 20 µM]. With `Cc1ccc(Nc2ccccc2N)cc1`, the viability rescue was 75.5% (active). The figure for `Cc1ccc(C)c(NC(=O)C2Cc3ccccc3CN2C(=O)OCc2ccccc2)c1` (centres undefined) is 0.1% [with zVAD 20 µM].

For `Clc1ccc(-c2cc(-c3ccccn3)on2)c(Cl)c1`, the viability rescue is -0.1%. As for `O=C(Cn1cnc2ccccc2c1=O)Nc1cccc(S(=O)(=O)N2CCCCC2)c1`, the viability rescue was 2.04%. For `Cc1ccccc1NC(=O)CSC1=NCCN1` the value was 101% [with zVAD 20 µM] (active); for `O=C(Cc1coc2ccc3ccccc3c12)NCc1cccs1`, 0.48%; for `Cc1ccc(C(=O)Cn2cccn2)cc1`, 1.57%.

In the case of `COCCN1C2=C(COC(C)(C)C2)C(=S)NC1c1ccccc1` (centres undefined), the viability rescue was 0.35%. In the case of `O=C(Nc1cccc(F)c1)N1C2CCC1CC(O)(c1cccnc1)C2` (centres undefined), the viability rescue was 0.67%.

As for `Cc1cc(-n2cnc(-c3cn(C)nc3C)n2)no1`, the viability rescue was 80.2% (active). Take `COc1ccc(C2CC(c3cccs3)Nc3nnnn32)cc1` (centres undefined): the viability rescue is 2.51%. For `Cc1ccc(N2C(=O)C(CC(=O)Nc3cccc(F)c3)N(CCc3ccncc3)C2=O)cc1` (centres undefined), the viability rescue was 6.31%.

On to `Cc1cc(NC(=O)Nc2ccc(Cl)cc2)n(-c2ccccc2)n1`, for which the viability rescue was 22.9%.

For `COc1ccc(-n2cnc3cc(NCc4ccco4)ccc32)cc1`, the viability rescue is 79.9% (active). For `COc1ccc(N=Cc2c(O)[nH]c3ccccc23)cc1OC`, the viability rescue is 76.4% [with zVAD 20 µM] (active). With `CCOC(=O)N1CCN(C(=O)CNC(=O)Cc2ccc(Cl)cc2)CC1`, the viability rescue is 80.3% (active). Consider `Cc1ccc(Nc2nnc(SCc3ccccc3)s2)cc1`, for which the viability rescue was 1.32% [with zVAD 20 µM]. `NC(=O)COC(=O)/C=C/c1ccc2ccccc2n1`: the viability rescue was 10.8%.

On to `O=C1NC(c2ccccc2)=NC1(Nc1ccccn1)C(F)(F)F` (centres undefined), for which the viability rescue is 1.82%. `Cc1noc(C)c1C(=O)OCC(=O)N1CCN(S(=O)(=O)c2ccc3ccccc3c2)CC1`: the viability rescue is 0.85%. For `Fc1ccc2c(c1)C(c1cccnc1)=NNC(c1cccs1)=N2`, the viability rescue is 0.66%. As for `CC(NC(=O)Nc1ccc2c(c1)OCO2)c1ccncc1` (centres undefined), the viability rescue was 1.29%. For the compound `CC(=O)c1ccc(S(=O)(=O)N2CCN(C(=O)/C=C/c3ccc4ccccc4n3)CC2)cc1`, the viability rescue is 75.2% (active). Turning to `Oc1ccc(/C=N/Nc2ccc(C(F)(F)F)cn2)cc1O`, the viability rescue is 78.6% (active). Take `Cc1cccc(C(=O)N2CCC(c3nc4ccccc4s3)CC2)c1`: the viability rescue was 12.5%. For `O=C(C/C(=N\NC(=O)c1ccccc1Br)C(F)(F)F)c1cccs1` the value was 0.26%; for `CC(NC(=S)NC1CCCCC1)C(c1ccccc1)N1CCOCC1` (centres undefined), -0.76%.

Regarding `COc1ccc(-c2cc(C(=O)NC(Cc3c[nH]c4ccccc34)C(=O)O)c(C)o2)cc1OC` (centres undefined), the viability rescue was 1.33%. For `COc1ccc(/C=N/NS(=O)(=O)c2ccc(NC(C)=O)cc2)cc1` the value was 0.07%.

As for `O=C(Nc1cccc(-c2nc3ccccc3[nH]2)c1)c1ccc(C(=O)Nc2cccc(-c3nc4ccccc4[nH]3)c2)cc1`, the viability rescue was 0.11%. With `COc1ccc(Nc2nc(-c3ccccc3)cs2)cc1`, the viability rescue is 0.79%. The figure for `COc1ccc(Br)c2c1C(=O)CC2` is 1.09%; for `COc1ccc(/C(N)=N/OC(=O)Cc2ccccc2)cc1` it is 0.52%; for `COc1ccc(-c2csc(Nc3ccccn3)n2)cc1` it is 1.69%. For `Cn1c2ccc(F)cc2c2nnc(NN)nc21` the value was 1.53%; for `O=C(Nc1ccccc1)Nc1ccc(C(F)(F)F)cn1`, 16.8%; for `c1ccc2c(c1)CSc1sccc1C2=C1CCNCC1`, 1.55%. Consider `O=C(N/N=C/c1cccc([N+](=O)[O-])c1)c1ccncc1`, for which the viability rescue is -0.83%.

In the case of `O=C(Nc1ccc(Cl)cn1)c1cnn2cccnc12`, the viability rescue was -0.65%. `Cc1ccc(NC(=O)Cn2cccc2C2=NC(c3ccccc3)CO2)c(C)c1` (centres undefined): the viability rescue was -0.00089%. On to `CN=c1scc(-c2cc(OC)ccc2OC)n1/N=C/c1c(C)[nH]c2ccccc12`, for which the viability rescue is 3.26% [with zVAD 20 µM]. On to `CCCCn1c(=O)c(CCC(=O)OCC(=O)Nc2ccc(C)c(Cl)c2)nc2ccccc21`, for which the viability rescue is 0.2% [with zVAD 20 µM]. For `CC(=O)c1cc(C#N)c(SCC(=O)Nc2nccs2)nc1C` the value was 82.9% (active); for `Cc1ccccc1NC(=O)CNc1ccccc1N1CCCCC1`, 0.17% [with zVAD 20 µM].

As for `O=C(CSc1ccc([N+](=O)[O-])cn1)Nc1ccc(N2CCOCC2)cc1`, the viability rescue was 16.6%. As to `Cc1oc(C(N)=O)cc1COc1ccc(C(N)=O)cc1`, the viability rescue was 1.12%. Consider `COCC(=O)N=Nc1c(O)[nH]c2ccccc12`, for which the viability rescue was -0.49% [with zVAD 20 µM]. For `COc1ccccc1-n1cnc2cc(C(=O)NCC3CCCO3)ccc21` (centres undefined) the value was 1.84%. With `CN(C(=O)CCn1c(=S)oc2ccccc21)C1CCCCC1`, the viability rescue was 0.16%. On to `CCN(CC)CCNS(=O)(=O)c1ccc(/C=C/C(=O)O)cc1`, for which the viability rescue was 1.05%. As to `Cc1cccc(NC(=O)Nc2ccc3c(c2)OCO3)n1`, the viability rescue was 75.5% (active). Take `CCOc1cc2[nH]c(=O)n(Cc3ccc(C(=O)NCCCN4CCCC4=O)cc3)c(=O)c2cc1OCC`: the viability rescue was 0.03%. For `COc1ccccc1N=Cc1c(O)c2ccccc2oc1=O`, the viability rescue was -0.1%. The figure for `OCC(CO)(CO)NCc1ccc(-c2ccccc2)cc1` is 3.78%; for `O=C(CCN1CCN(c2ccccc2)CC1)NNC(=S)Nc1ccccc1` it is 1.61%.

For `COC(=O)C1=C(C)N(C(C)c2ccccc2)C(=O)/C1=C\c1ccco1` (centres undefined), the viability rescue is 10.9%.

For the compound `Cc1ccc(NC(=S)NC(=O)/C=C/c2ccc(Cl)cc2)cc1`, the viability rescue was 0.00667%. Consider `CCN1CCCC1CNC(=O)c1cc2c(=O)n(C)c3ccccc3c2n1C` (centres undefined), for which the viability rescue is 22.7% [with zVAD 20 µM].

On to `O=C(c1ccco1)N1CCN(C(=O)c2ccc(COc3ccc(F)cc3)o2)CC1`, for which the viability rescue is 77.8% [with zVAD 20 µM] (active). Consider `CC(=O)Nc1ccc(NC(=S)NC(=O)/C=C/c2ccccc2)cc1`, for which the viability rescue is 80.5% (active). Regarding `CCc1c(SCCC(=O)O)nc2ccccc2c1C`, the viability rescue was 5.34%. Turning to `Cc1ccc2cc(/C=N/Nc3ccc(C(=O)O)cc3)c(Cl)nc2c1`, the viability rescue is 1.59%. For `O=C(/C=C/c1ccccc1[N+](=O)[O-])NCC1CCCO1` (centres undefined) the value was 1.4%; for `O=C(O)c1ccccc1-c1ccccc1C(=O)Nc1nccs1`, 1.12%. For the compound `Cc1ccc(-c2csc(N(Cc3ccco3)C(=O)c3cccs3)n2)cc1`, the viability rescue is -0.54%.

Consider `O=C(Nc1cccc2c1N(C(=O)c1ccco1)CCC2)c1ccco1`, for which the viability rescue was -0.96%.

For `CC(=O)c1ccc(S(=O)(=O)N2CCN(c3nc4c(C)c(C)ccc4cc3C#N)CC2)cc1`, the viability rescue was 1.16%.

On to `COc1ccc(Nc2nc(Cl)nc(NCc3ccco3)n2)cc1`, for which the viability rescue was 0.2% [with zVAD 20 µM].

`CCOc1ccc(Nc2nc(Cl)nc(N3CCN(c4ccc(OC)cc4)CC3)n2)cc1`: the viability rescue is 0.74%. For the compound `CC(=O)Nc1cccc(-c2csc(Nc3cccc(C)n3)n2)c1`, the viability rescue is 0.49% [with zVAD 20 µM]. Regarding `COc1cc(/C=N/Nc2nc3ccccc3s2)ccc1O`, the viability rescue is 77.5% (active). With `COc1ccc(Nc2nc(NCc3ccco3)nc(N/N=C/c3ccccc3Cl)n2)cc1`, the viability rescue was 0.33%. Take `NNC(=O)c1ccc(Cl)cc1Cl`: the viability rescue was 0.33%. On to `O=S(=O)(NC1CC1)c1ccc2c3c(cccc13)CC2`, for which the viability rescue was 2.42%. As for `CC(=O)NC1C(Oc2ccc(C=O)cc2)OC(COC(C)=O)C(OC(C)=O)C1OC(C)=O` (centres undefined), the viability rescue was 1.66%.
